In PubChem BioAssay AID1159580 (chemical genetic matrix, 2015):
Values joined by “and” are separate entries in the source; they are usually repeats but may differ in a detail not shown here. Equal entries are not always repeated. About 2,000 (36%) of roughly 5,500 compounds were called active. About 18% were inconclusive and are not listed. Cut-off read from the data, not from the text of the source: active = normalized growth mostly below about 0.91 (no sharp cut-off); inconclusive = no clear call, values can overlap the other calls; inactive = mostly above about 0.92. The list shows a part of the results.

Assay: chemical genetic growth profiling, strain panel (AID 1159580);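 note: tested at 20 µM; growth read once vehicle control cultures reached saturation at 30 °C; 1 = growth at the plate median or of vehicle wells; lower values mean less growth of the strain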
Details: S. cerevisiae deletion strains, growth OD

Measured: normalized growth

NC(=O)N/N=C\c1ccc([N+](=O)[O-])o1
inactive: locus YAL021C, strain ccr4, hits give low values 0.987 | locus YAL026C, strain drs2, hits give low values 0.988 | locus YAL030W, strain snc1, hits give low values 1 | locus YBL061C, strain skt5, hits give low values 0.997 | locus YBR009C, strain hhf1, hits give low values 0.978 | locus YBR021W, strain FUR4, hits give low values 1.02 | locus YBR023C, strain chs3, hits give low values 0.996 | locus YBR171W, strain sec66, hits give low values 1.01 | locus YBR229C, strain ROT2, hits give low values 0.997 | locus YBR231C, strain swc5, hits give low values 0.993 | locus YBR279W, strain paf1, hits give low values 0.995 | locus YCL011C, strain gbp2, hits give low values 0.986 | locus YCL016C, strain dcc1, hits give low values 0.992 | locus YCL029C, strain bik1, hits give low values 0.99 | locus YCL061C, strain MRC1, hits give low values 1.01 | locus YCL069W, strain vba3, hits give low values 1 | locus YCR088W, strain abp1, hits give low values 0.972 | locus YDL005C, strain med2, hits give low values 0.989 | locus YDL035C, strain GPR1, hits give low values 1.01 | locus YDL040C, strain nat1, hits give low values 0.995 | locus YDL074C, strain BRE1, hits give low values 1.08 | locus YDL101C, strain DUN1, hits give low values 0.993 | locus YDL134C, strain PPH21, hits give low values 1 | locus YDL185W, strain tfp1, hits give low values 0.963 | locus YDL192W, strain arf1, hits give low values 0.99 | locus YDR001C, strain nth1, hits give low values 0.991 | locus YDR069C, strain doa4, hits give low values 0.975 | locus YDR101C, strain arx1, hits give low values 0.977 | locus YDR137W, strain rgp1, hits give low values 1.04 | locus YDR159W, strain sac3, hits give low values 0.993 | locus YDR162C, strain NBP2, hits give low values 1.01 | locus YDR195W, strain ref2 0.967 | locus YDR297W, strain sur2, hits give low values 0.991 | locus YDR318W, strain mcm21, hits give low values 0.983 | locus YDR334W, strain swr1, hits give low values 0.992 | locus YDR335W, strain msn5, hits give low values 0.999 | locus YDR388W, hits give low values 0.984 | locus YDR392W, strain spt3, hits give low values 0.925 | locus YDR502C, strain sam2, hits give low values 0.978 | locus YEL003W, strain gim4, hits give low values 1 | locus YEL037C, strain rad23, hits give low values 1 | locus YEL061C, strain CIN8 (second series), hits give low values 1 | locus YEL061C, strain CIN8, hits give low values 1.02 | locus YER015W, strain faa2, hits give low values 0.962 | locus YER016W, strain bim1, hits give low values 0.968 | locus YER110C, hits give low values 0.966 | locus YER111C, strain swi4, hits give low values 1.01 | locus YER155C, strain BEM2 (second series), hits give low values 0.962 | locus YER155C, strain BEM2, hits give low values 0.994 | locus YER167W, strain BCK2, hits give low values 1 | locus YFR010W, strain ubp6, hits give low values 0.985 | locus YGL078C, strain dbp3, hits give low values 0.995 | locus YGL086W, strain mad1, hits give low values 0.971 | locus YGL167C, strain pmr1, hits give low values 0.994 | locus YGL173C, strain kem1, hits give low values 1.01 | locus YGL227W, strain vid30, hits give low values 1.01 | locus YGL240W, strain doc1, hits give low values 0.952 | locus YGL248W, strain PDE1, hits give low values 0.999 | locus YGL253W, strain hxk2, hits give low values 1.01 | locus YGR135W, strain pre9, hits give low values 0.989 | locus YGR229C, strain SMI1, hits give low values 1.07 | locus YGR252W, strain gcn5, hits give low values 0.951 | locus YHR013C, strain ard1, hits give low values 1.01 | locus YHR027C, strain rpn1, hits give low values 0.988 | locus YHR030C, strain SLT2, hits give low values 0.992 and 0.97 | locus YHR079C, strain IRE1 (second series), hits give low values 0.978 | locus YHR079C, strain IRE1, hits give low values 0.96 | locus YHR094C, strain hxt1, hits give low values 0.982 | locus YHR129C, strain ARP1, hits give low values 0.999 | locus YHR142W, strain chs7, hits give low values 1.02 | locus YHR200W, strain rpn10, hits give low values 0.989 | locus YIL066C, strain RNR3, hits give low values 1.01 | locus YIL073C, strain SPO22, hits give low values 0.975 | locus YIL125W, strain kgd1, hits give low values 0.983 | locus YIR030C, strain dcg1, hits give low values 0.989 | locus YJL092W, strain hpr5, hits give low values 0.997 | locus YJL095W, strain BCK1 (second series), hits give low values 0.992 | locus YJL095W, strain BCK1, hits give low values 0.985 and 0.968 | locus YJL115W, strain asf1, hits give low values 1.02 | locus YJL129C, strain trk1, hits give low values 1.05 | locus YJL134W, strain LCB3, hits give low values 1 | locus YJL154C, strain vps35, hits give low values 0.992 | locus YJL164C, strain tpk1, hits give low values 0.966 | locus YJL166W, strain qcr8, hits give low values 0.984 | locus YJL168C, strain set2, hits give low values 0.979 | locus YJL187C, strain SWE1 (second series), hits give low values 0.998 | locus YJL187C, strain SWE1, hits give low values 0.996 | locus YJR043C, strain POL32, hits give low values 0.977
